# In ChEMBL document CHEMBL3988442, “University of Dundee, Small-Polar-MMV Screening Library” (2021):
# Out of some 66,000 compounds screened, about 960 (1.5%) showed an effect of 50% or more. The list comes from a sample in which strong results are over-represented; it also holds similar structures and randomly drawn compounds.
# Tested on: Trypanosoma brucei
# Test: Trypanosoma brucei 72 hour study
# Type: functional, organism-based
# Design: scale not given: in the data most compounds retested in dose-response had high values
compound,measurement,setting,value
CCCc1nc(N2CCCN(c3ccncc3)CC2)c2cnn(C)c2n1,Percent Effect,"30 µM, 30.03 µM",59.27%
CCCc1nc(N2CCCN(c3ncccn3)CC2)c2cnn(C)c2n1,Percent Effect,"30 µM, 30.03 µM",-12.92%
CCCc1nc(N2CCN(Cc3ccccn3)CC2)c2cnn(C)c2n1,Percent Effect,"30 µM, 30.03 µM",36.81%
CC(=O)N1CCC(n2nccc2-c2cnc(N)nc2)CC1,Percent Effect,"30.3 µM, […]",-9.866%
Cn1ncc2c(NC3CCCN(C(=O)C4CC4)C3)nc(C(C)(C)C)nc21 (stereo not given),Percent Effect,"30 µM, 30.03 µM",43.28%
Cn1ncc2c(N[C@H]3CC[C@@H](N)CC3)nc(C(C)(C)C)nc21,Percent Effect,"30.3 µM, […]",99.86%
Cn1ncc2c(N[C@H]3CCCC[C@@H]3O)nc(C(C)(C)C)nc21,Percent Effect,"30.3 µM, […]",-1.471%
Cc1cccc(C(=O)N2C[C@@H]3CCN(c4cccnc4)C[C@@H]3C2)c1.O=C(O)C(F)(F)F,Percent Effect,"30 µM, 30.03 µM",1.381%
COCCN1C(=O)CC[C@@H]2[C@H]1CCN2Cc1cccc(C#N)c1.O=C(O)C(F)(F)F,Percent Effect,"30.3 µM, […]",-247.8%
CCCN(Cc1ccccc1O)S(=O)(=O)N(C)CC,Percent Effect,"30 µM, 30.03 µM",-50.11%
CCC(C)S(=O)(=O)N(Cc1ccco1)Cc1ccccc1O (stereo not given),Percent Effect,"30 µM, 30.03 µM",-17.24%
CCCN(Cc1ccccc1O)S(=O)(=O)C(C)CC (stereo not given),Percent Effect,"30 µM, 30.03 µM",101.6%
Cl.Nc1ccc(-c2cnc(C3CCCN3)cn2)cn1 (stereo not given),Percent Effect,"30.3 µM, […]",19.85%
Cc1ccc(N2CCc3sc(C(=O)NCCN4CCCC4)cc32)nn1,Percent Effect,"30.3 µM, […]",54.03%
Cc1ccc(N2CCc3sc(C(=O)N4CCOCC4)cc32)nn1,Percent Effect,"30.3 µM, […]",-27.02%
O=C(NCCN1CCCC1)c1cc2c(s1)CCN2c1ncccn1,Percent Effect,"30.3 µM, […]",35.85%
Cc1cc(C(=O)N2CC[C@H]3[C@H](C[C@@H](CN4CCCC4)N3C)C2)c(C)o1.O=C(O)C(F)(F)F.O=C(O)C(F)(F)F,Percent Effect,"30.3 µM, […]",-13.25%
Cl.O=C(NCCn1nc(C2CCNC2)c2cccnc21)C1CCC1 (stereo not given),Percent Effect,"30.3 µM, […]",-2.901%
Cc1cc(C)c2c(N3CCN(C(=O)N(C)C)CC3)ncnc2n1,Percent Effect,"30 µM, 30.03 µM",-10.57%
O=C(c1cccc(Cl)c1)C1CCCN(c2nnc(C3CCC3)o2)C1 (stereo not given),Percent Effect,"30 µM, 30.03 µM",75.84%
Cc1nnc(N2CCCC(C(=O)c3cccc(Cl)c3)C2)o1 (stereo not given),Percent Effect,"30 µM, 30.03 µM",-2.386%
O=C(c1cccnc1)C1CCCN(c2nnc(C3CC3)o2)C1 (stereo not given),Percent Effect,"30 µM, 30.03 µM",-35.25%
NCCn1cc(C(=O)N2CCCCCC2c2ccco2)nn1 (stereo not given),Percent Effect,"30 µM, 30.03 µM",-18.67%
Oc1cc(-c2nccs2)nc(C2CCN(Cc3cccs3)CC2)n1,Percent Effect,"30.3 µM, […]",-16.93%
Oc1cc(C2CCCCN2Cc2cccs2)nc(-c2ccccn2)n1 (stereo not given),Percent Effect,"30.3 µM, […]",99.61%
Oc1cc(C2CCCCN2Cc2cccs2)nc(-c2ccncc2)n1 (stereo not given),Percent Effect,"30.3 µM, […]",-2.917%
Cn1ncc2ccc(C3CCCN(Cc4cccs4)C3)nc21 (stereo not given),Percent Effect,"30.3 µM, […]",11.55%
Oc1cc(C2CCCCN2Cc2ccsc2)nc(-c2ccncc2)n1 (stereo not given),Percent Effect,"30.3 µM, […]",-12.11%
Oc1cc(C2CCCN(Cc3cccs3)C2)nc(-c2ccccn2)n1 (stereo not given),Percent Effect,"30.3 µM, […]",100.2%
O=C(CCn1cc(Cl)cn1)Nc1ccc2c(c1)OCCO2,Percent Effect,"30 µM, 30.03 µM",-17.81%
CN(C)c1ccc(C(=O)N2CCCN(C3CCCCC3)CC2)cn1,Percent Effect,"30.3 µM, […]",-15.89%
Cc1ccc(Cc2cnc(C3CCNCC3)cn2)cc1.Cl,Percent Effect,"30.3 µM, […]",-22.29%
O=S(=O)(NCC(c1ccsc1)N1CCCCCC1)c1cccs1 (stereo not given),Percent Effect,"30 µM, 30.03 µM",-20.18%
Oc1nc(N2CCOCC2)nc2c1CCN(Cc1cccc(F)c1)CC2,Percent Effect,"30.3 µM, […]",-14.28%
Oc1nc(N2CCOCC2)nc2c1CCN(Cc1ccc(F)cc1)CC2,Percent Effect,"30.3 µM, […]",100.3%
Oc1nc(N2CCOCC2)nc2c1CCN(Cc1ccccc1)CC2,Percent Effect,"30.3 µM, […]",-21.1%
CC(C)c1nc(CCN(C)c2nccc(N3CCCC(O)C3)n2)no1 (stereo not given),Percent Effect,"30.3 µM, […]",3.693%
Cc1oncc1C(=O)N1CC[C@H]2[C@H]1CCN2S(C)(=O)=O,Percent Effect,"30.3 µM, […]",97.42%
Cc1cc(C(=O)N2CC[C@H]3[C@H]2CCN3S(C)(=O)=O)c(C)o1,Percent Effect,"30.3 µM, […]",-71.76%
Cc1oncc1C(=O)N1CC[C@H]2[C@@H]1CCC(=O)N2CC1CC1,Percent Effect,"30.3 µM, […]",-43.42%
Cc1cccc(CN2CCC3(CC2)CC(c2cccnc2)C(=O)N3C)n1.O=C(O)C(F)(F)F.O=C(O)C(F)(F)F (stereo not given),Percent Effect,"30.3 µM, […]",-33.95%
COCC(=O)N1CCC2(CC1)COCCN2Cc1ccc(F)cc1.O=C(O)C(F)(F)F,Percent Effect,"30 µM, 30.03 µM",14.27%
Cc1nc(CC2CCN(Cc3ccc(CCC(C)(C)O)cc3)CC2)no1,Percent Effect,"30.3 µM, […]",-0.2557%
Cc1noc2nc(C3CCN(CC4CCCCC4)CC3)cc(C(F)F)c12.Cl,Percent Effect,"30.3 µM, […]",30.15%
CCn1nc(C)c2ccn(CC(=O)NCCCOC)c(=O)c21,Percent Effect,"30 µM, 30.03 µM",9.008%
O=C(O)C(F)(F)F.O=C(c1ccccn1)N1C[C@H]2CCC[C@@]2(COCC2CCOCC2)C1,Percent Effect,"30 µM, 30.03 µM",14.59%
O=C(c1ccncn1)N1C[C@H]2CCC[C@@]2(COCC2CCOCC2)C1,Percent Effect,"30 µM, 30.03 µM",54.31%
O=C(c1cccs1)N1C[C@H]2CCC[C@@]2(COCC2CCOCC2)C1,Percent Effect,"30 µM, 30.03 µM",13.05%
Cc1ccsc1C(=O)N1CCCN(Cc2cscn2)CC1,Percent Effect,10 µM,-20.65%
CN(C)C(=O)[C@H]1CCS(=O)(=O)[C@@H]2CN(c3ncccn3)C[C@H]12,Percent Effect,"30.3 µM, […]",-0.441%
